According to PubChem BioAssay (NCI):
About 83,000 compounds went through this panel and 20% of them were active in at least one assay; those are over-represented in the sample as a whole.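 Activity criterion: percent growth below 10, measured after cells in 96-well plates were exposed to a single compound concentration for 48 hours.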 Active and inactive are the calls of the source.

These compounds were tested on MDA-MB-468 breast (assay: NCI-60 one-dose screen, 48 h (100 = growth as untreated, 0 = no growth, -100 = all killed)). Details: 10 µM.
Method: Growth inhibition of the MDA-MB-468 human Breast tumor cell line is measured as a screen for anti-cancer activity. Cells are grown in 96 well plates and exposed to the test compound for 48 hours. Compounds are tested at a single concentration, which is 10^-5 M for most compounds. The reported endpoint is percent growth (GI% or GIPRCNT), where numbers from 0 - 100% represent growth inhibition, and numbers from -100% - 0 represent cell death. For example, a value of 40 represents 60% growth inhibition. A value of 0 means no net growth occurred over the course of the experiment. A value of -40 indicates 40% of cells at the beginning of the experiment died by the end of the experiment. A value of -100 means all cells are dead at the end of the experiment.
NCI-60 Human Tumor Cell Lines Screen was performed using the standard one-dose NCI protocol, which is described in more detail at https://dtp.cancer.gov/discovery_development/nci-60/default.htm.
Compounds with GIPRCNT values below 10 were considered active. Activity score was based on GIPRCNT using the following formula: […]
Score is 0 for GIPRCNT values of 100 or above, 50 for GIPRCNT values of 0, and 100 for GIPRCNT values of -100.

Structure (SMILES) | growth
CC(=O)/C=C/c1ccc(OCc2ccc(Cl)cc2)cc1 | 109% (inactive)

Same assay, conditions: 10 µM unless noted

Structure (SMILES) | growth
CN1CCN(c2ccc(Nc3nc(NCCNC(=O)c4ccccc4)c4sccc4n3)cc2)CC1 | 45.3% (inactive)
O=C(CCCCCCCC(=O)N1CCCCC1)N1CCCCC1 | 105% (inactive)
Cc1ccc(N2C3c4ccccc4N(S(=O)(=O)c4ccc(C)cc4)C2c2ccccc2N3S(=O)(=O)c2ccc(C)cc2)cc1 | 120% (inactive)
COc1cc2nnc3c4cccnc4[nH]c3c2cc1OC | -69.9% (active)
Cc1cc2c(C(C)C)c(O)c(O)c(C=NCc3ccoc3)c2c(O)c1-c1c(C)cc2c(C(C)C)c(O)c(O)c(C=NCc3ccco3)c2c1O | 61% (inactive)
O=[P@@]1(c2ccccc2)O[C@H](COCc2ccccc2)[C@@H](OCc2ccccc2)[C@H](OCc2ccccc2)[C@H]1NCc1ccccc1 | 14% (inactive)
CC1(C)CC(=O)NC1=O | 100% (inactive)
COc1ccc(-c2nc(-c3nc4cc(Cl)c(F)cc4[nH]3)c3ccccn23)cc1 | 54.6% (inactive)
COc1cc2nc(Cl)nc(Nc3cccc(C4=Nc5c(N)nc(N)nc5NC(c5ccc6c(c5)OCO6)C4)c3)c2cc1OC (stereo not given) | 81.7% (inactive)
CC1CC(C(C)(C)C)C(=O)C(C(C)(C)C)C1 (stereo not given) | 99.8% (inactive)
N#Cc1c(-c2ccccc2)nc2c(c(-c3ccccc3)nn2-c2ccccc2)c1-c1ccc(N2CCOCC2)cc1 | 80.9% (inactive)
COC(=O)c1c2c(c[n+]([O-])c1C)C(=O)C=CC2=O | -17.2% (active)
Cc1ccc(-c2cc3nc(C(Cl)Cl)nc(-c4cccnc4)n3n2)cc1 | -61.5% (active)
O=C(c1ccc(Nc2nccc(NCCCNc3ccnc4cc(Cl)ccc34)n2)cc1)N1CCCCC1 | 29.5% (inactive)
CC1(C)N=C(N)N=C(N)N1c1cc(Cl)ccc1Cl | 53.5% (inactive)
O=[N+]([O-])c1cccc(N=NNc2cccc([N+](=O)[O-])c2)c1 | 57.9% (inactive)
CCCCCc1c(C)[nH]c(/C=C2\N=C(c3ccc[nH]3)C=C2Oc2ccccc2)c1C | -59.3% [100 µM] (active)
COc1ccc2oc(=O)cc(-c3c(C#N)c(N)n4nc(N)c(C#N)c4c3C#N)c2c1 | 94.7% (inactive)
CSc1nn2c(-c3ccc4ccccc4c3)ccnc2c1C#N | 41.3% (inactive)

Structure (SMILES) | growth
O=C1/C(=C/c2ccc3c(c2)OCO3)SC(=S)N1CCc1ccc(O)cc1 | 67.8% (inactive)
O=C(Nc1ccc(-n2ccc3c(NC(=O)c4ccccc4)ncnc32)cc1)Nc1ccc(Cl)c(C(F)(F)F)c1 | -56.3% (active)
CCN(CC)CCNc1ccc([N+](=O)[O-])c2sc3ccccc3c(=O)c12 | 1.4% (active)
CC1(C)CC(=O)C(c2c(-c3ccccc3)[nH]c3[nH]c(=S)[nH]c(=O)c23)=C(O)C1 | 109% (inactive)
CC(C)=CCC/C(C)=C/CC/C(C)=C/CC/C(C)=C/CSC[C@H](NC(=O)CCCCCN1CCN(C)CC1)C(=O)NC1CCCCC1 | 79.2% (inactive)
CC(=O)C(CO)C(=O)Nc1ccccc1 (stereo not given) | 104% (inactive)
Cc1ccc(O)c(C(=O)c2ccccc2)c1 | 103% (inactive)
CCOC(=O)c1ccc(NC(=O)N2CC(C)OC(C)C2)cc1 (stereo not given) | 91.7% (inactive)
COc1ccc(C(=O)n2nc(-c3ccccc3)nc2N)cc1OC | 68.8% (inactive)
CCCCn1c(=O)[nH]c(N)c(C(c2ccc(Cl)cc2)c2c(N)[nH]c(=O)n(CCCC)c2=O)c1=O | 10.1% (inactive)
COc1ccc(-c2nc(-c3ccccn3)c(-c3ccccn3)n2CC(C)C)cc1OC1CCCC1 | -10.7% (active)
O=C1/C=C/[C@@H](O)[C@@H]2C[C@@H](O)C[C@H]2/C=C/CCC[C@H](CCc2ccc3ncccc3c2)O1 | -5.95% (active)
COc1cc(-c2nc3sccn3c2-c2ccnc(NCCCNS(=O)(=O)c3ccc(F)cc3)n2)ccc1F | 61.3% (inactive)
COc1ccc(/C=C/C(=O)c2ccc(Nc3nc(NCCO)nc(Nc4ccc(Cl)cc4)n3)cc2)cc1 | 73% (inactive)
CCN(CC)CCNC(=O)C(F)(F)C(F)(F)C(F)(F)F | 105% (inactive)
CCC1CCc2nc3sc(C(=O)Nc4cccc(F)c4)c(N)c3cc2C1 (stereo not given) | 23.4% (inactive)
COc1ccc(Cl)cc1NC(=O)c1cc2c([nH]1)-c1nc(NC(=O)C(C)(C)C)sc1CC2 | 84.9% (inactive)
CN1CCN(Cc2ccc(NC(=O)c3[nH]ncc3Nc3ncnc4sccc34)cc2)CC1 | 15.8% (inactive)
CCN1CCN(CC(=O)Nc2ccc(-c3cn4c(n3)sc3cc(Oc5ccnc(C(=O)NC)c5)ccc34)cc2)CC1 | 74.4% (inactive)

Same assay, conditions: 100 µM

Structure (SMILES) | growth
CC(=O)/C=C/c1ccc(OCc2ccc(Cl)cc2)cc1 | 1.46% (active)
